According to PubChem BioAssay (NCI):
Where “and” joins values, the source holds several entries; their conditions need not be identical. Equal values may be shown once. The panel holds about 83,000 compounds, 20% with a hit somewhere; the sample as a whole holds those more often.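 96-well plates, one dose, 48 hours. Percent growth reported; active if below 10.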 Calls of active or inactive are those of the source.

Each compound was assayed on MDA-MB-468 breast (assay: NCI-60 one-dose screen, 48 h (100 = growth as untreated, 0 = no growth, -100 = all killed)). Details: 10 µM unless noted.

Compound | growth
C=C(C)[C@@H]1C/C=C(/C=O)CC[C@@H]2O[C@@]2(C)CC/C=C(\C)CC1 | 118% (inactive)
CCN(CC)CCn1c2ccc(O)cc2c2sc3cc(O)ccc3c(=O)c21 | 47.8% (inactive)
O[C@H](c1cc(C(F)(F)F)nc2c(C(F)(F)F)cccc12)[C@@H]1CCCCN1 | 27.3% (inactive) and -6.87% (active)
COc1cc2c(cc1OC)C(C(CCCCCC(CCC(C)C)C1NCCc3cc(OC)c(OC)cc31)CCC(C)C)NCC2 (stereo not given) | -87.1% (active)
Cn1c2nc3ccccc3c-2cc2ccccc21 | 41.3% (inactive)
Cc1cccc(C[C@H](NC(=O)Nc2ccc(Cl)cc2F)C(=O)N[C@@H]2C(=O)N3C[C@H](OC(=O)CCN(C)C)C[C@H]3C(=O)N3CCCC[C@H]3C(=O)N[C@@H](C)C(=O)N3C[C@H](C)C[C@H]3C(=O)O[C@H]2C)c1 | 9.39% (active)
O=C1Nc2ccccc2/C1=C/c1cn(CC(O)Cn2cc(/C=C3\C(=O)Nc4ccccc43)c3ccccc32)c2ccccc12 (stereo not given) | -84.8% (active)
O=C(Nc1cc([N+](=O)[O-])c2[nH]c(=O)c3ccccc3c2c1)C(F)(F)F | -15.2% (active)
CCOC(=O)c1c(-c2ccc(C)cc2)c(C#N)c(=O)n(-c2cccc(C(F)(F)F)c2)c1N | 99.9% (inactive)
CCOC(=O)c1ccoc1 | 95.7% (inactive)
CC(C)(C)C(=O)OCOP(=O)(OCOC(=O)C(C)(C)C)C1CC(O)N(O)C1=O (stereo not given) | 61% (inactive)
CC(C)NCC(O)COc1ccc(CC(N)=O)cc1 (stereo not given) | 102% (inactive)
CCOC(=O)c1c(C)nc2c(c1N)/C(=C/c1ccccn1)C(=O)N2Cc1ccccc1 | -49.5% (active)
Clc1cc(Cl)c2nc(-c3ccc(-c4ccc(/C=N/NC5=NCCN5)cc4)s3)cn2c1 | 103% (inactive)
COc1cccc(C(=O)NC(c2ccc(C)cc2)c2cc(Cl)c3cccnc3c2O)c1 (stereo not given) | -8.72% (active)
COc1ccc(Oc2ccccc2NC(=O)CNC(=O)c2cccc3ccccc23)cc1 | 23.7% [5 µM] (inactive)
C=CCOc1c(Br)cc(Br)cc1Br | 96.8% (inactive)
O=C1Nc2ccccc2Oc2ccc(S(=O)(=O)CC3CO3)cc21 (stereo not given) | -5.7% (active)
CC(C)OC(=O)OCOP(=O)(OCOC(=O)OC(C)C)C1CCCN(O)C1=O (stereo not given) | 36.3% (inactive)
O=C(CCCN1CCOCC1)Nc1ccc(Cn2nnc3c2C(=O)c2nnn(Cc4ccc(NC(=O)CCCN5CCOCC5)cc4)c2C3=O)cc1 | -74.7% (active)

Compound | growth
CCc1ccccc1-n1c(-c2ccc(OC)cc2)cc(-c2ccc(OC)cc2)c(C#N)c1=O | 96.9% (inactive)
COc1cc(OC)c(S(N)(=O)=O)cc1C(C)=O | 98.4% (inactive)
O=c1c2cccc3c(N4CCCC4)ccc(c32)c2nc3ccccc3n12 | 80.3% (inactive)
O=C(c1ccccc1)c1c(/C=C/c2ccc(Cl)cc2)nc2ccccc2c1/C=C/c1cccs1 | 94.3% (inactive)
O=C(/C=C/c1ccccc1Cl)Nc1ncc(Cc2cc(Cl)ccc2Cl)s1 | 22.8% (inactive)
CCCC[N+](C)(N)CCCC | 106% (inactive)
COC(=O)CC/C(C)=N\Nc1ccc([N+](=O)[O-])cc1 | 71.1% (inactive)
O=C1c2cc3c(cc2-c2c1c1ccc(F)cc1c(=O)n2C[C@H](O)[C@H](O)[C@H](O)CO)OCO3 | -39.9% (active)
O=C(CCCCl)NNc1nccc(Nc2ccc(S(=O)(=O)Nc3ccncc3)cc2)n1 | 116% (inactive)
CCN(CC)c1ccc2c(c1)OS(=O)(=O)N=C2 | 111% (inactive)
CN1C(=O)N(C)C2Nn3c(s/c(=C4\C(=O)N(CCc5ccccc5)c5ccccc54)c3=O)=NC21 (stereo not given) | 39% (inactive)
COc1cc(-c2nccc3[nH]c(-c4cccc5[nH]ccc45)nc23)cc(OC)c1OC | -26.1% (active)
FC(F)(F)c1cc(-c2nnc3n2N=C(Cl)CS3)cc(C(F)(F)F)c1 | 84.4% (inactive)
COc1ccc(-n2c(COc3ccc(F)cc3)n[nH]c2=S)cc1 | 103% (inactive)
O=C(NCc1cccnc1)/C(=C\c1ccc(Br)cc1)S(=O)(=O)c1ccccc1 | -58.9% (active)
NC(=S)N/N=C/c1ccc(OC(=O)COc2ccc(Cl)cc2)cn1 | 24.6% (inactive)
COc1ccc2c(c1OC)CO[C@@H]2[C@H]1c2c(cc3c(c2OC)OCO3)CCN1S(=O)(=O)c1cn(C)cn1 | 17.4% (inactive)
C=CC(=O)Nc1cccc(-c2nc(SC)nc(Nc3ccccc3OC)c2C#N)c1 | 18.2% (inactive)
CCOC(=O)C(=CCC(C)C)C(=O)OCC | 98% (inactive)
CC(C)CSc1nc(NN)c(C#N)c(-c2ccccc2)n1 | 98.2% (inactive)
